Measurements: PubChem BioAssay (NCI)
The panel holds about 83,000 compounds, 20% with a hit somewhere; the sample as a whole holds those more often.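 Values shown are percent growth following 48 h exposure of cells in 96-well plates to a single concentration of compound; below 10 was considered active.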 Unmarked numbers belong to inactive results. Active and inactive are the calls of the source.

What was measured:
Assay in all cases: NCI-60 one-dose screen, 48 h (100 = growth as untreated, 0 = no growth, -100 = all killed)
[1] = test system: HCT-15 colon; settings: 10 µM unless noted
[2] = test system: HT29 colon; settings: 10 µM unless noted
[3] = test system: SNB-75 CNS; settings: 10 µM unless noted
[4] = test system: SNB-19 CNS; settings: 10 µM unless noted
[5] = test system: U251 CNS; settings: 10 µM unless noted
[6] = test system: PC-3 prostate; settings: 10 µM unless noted
[7] = test system: UACC-62 melanoma; settings: 10 µM unless noted
[8] = test system: LOX IMVI melanoma; settings: 10 µM unless noted
[9] = test system: SK-MEL-28 melanoma; settings: 10 µM unless noted
[10] = test system: SK-MEL-2 melanoma; settings: 10 µM
[11] = test system: EKVX NSCLC; settings: 10 µM unless noted
[12] = test system: SN12C renal; settings: 10 µM unless noted
[13] = test system: UO-31 renal; settings: 10 µM unless noted
[14] = test system: TK-10 renal; settings: 10 µM unless noted
[15] = test system: ACHN renal; settings: 10 µM unless noted
[16] = test system: A498 renal; settings: 10 µM unless noted
[17] = test system: CCRF-CEM leukemia; settings: 10 µM unless noted
[18] = test system: MOLT-4 leukemia; settings: 10 µM unless noted
[19] = test system: CAKI-1 renal; settings: 10 µM unless noted

O=C(c1ccccc1)C(c1ccccc1)N1CCOCC1 (centres undefined)
growth [1]: 104% | growth [2]: 99.1% | growth [3]: 100% | growth [4]: 100% | growth [5]: 95.1% | growth [6]: 92.7% | growth [7]: 105% | growth [8]: 98.2% | growth [9]: 105% | growth [10]: 91.1% | growth [11]: 99% | growth [12]: 101% | growth [13]: 86.9% | growth [14]: 90% | growth [15]: 106% | growth [16]: 111% | growth [17]: 91.2% | growth [18]: 94.3%

CCCCN1CCCC[C@@H]1C(=O)N[C@H](C(=O)N(C)[C@H](CCc1nc(C(=O)N[C@@H](Cc2ccccc2)C[C@H](C)C(=O)OC)cs1)C(C)C)C(C)C
growth [1]: 59.4% | growth [2]: 68.9% | growth [3]: 75.2% | growth [4]: 57.9% | growth [5]: 83.8% | growth [6]: 35% | growth [7]: 43.6% | growth [8]: 80% | growth [9]: 76.4% | growth [10]: 68.1% | growth [11]: 65.8% | growth [12]: 82.2% | growth [13]: 52.3% | growth [14]: 102% | growth [15]: 59.7% | growth [16]: 61.2% | growth [17]: 38.8% | growth [18]: 35.2%

O=C1C=CC2(NN=C(c3ccccc3)N2c2cccc(Cl)c2)c2cccc(O)c21 (centres undefined)
growth [1]: 23.8% | growth [2]: 79.3% | growth [3]: 57.5% | growth [4]: 43.9% | growth [5]: 24.1% | growth [6]: 32.7% | growth [7]: 3.48% (active) | growth [8]: 3.66% (active) | growth [9]: 35.8% | growth [11]: 76.2% | growth [12]: 41.6% | growth [13]: 33.3% | growth [14]: 118% | growth [15]: 45.6% | growth [19]: 90.7% | growth [16]: 89.1% | growth [17]: 70.9% | growth [18]: 67.6%

COc1ccc2c(CCCC(c3ccccc3)c3ccccc3)c3[n+](cc2c1OC)CCc1cc2c(cc1-3)OCO2
growth [1]: 13.2% | growth [2]: -2.94% (active) | growth [3]: -19.1% (active) | growth [4]: -16.4% (active) | growth [5]: -76.2% (active) | growth [6]: -68.8% (active) | growth [7]: -71.7% (active) | growth [8]: -100% (active) | growth [9]: -78.7% (active) | growth [10]: -52.4% (active) | growth [11]: 14.9% | growth [12]: -65.6% (active) | growth [13]: 5.46% (active) | growth [14]: -30.7% (active) | growth [19]: 57.7% | growth [17]: 5.53% (active) | growth [18]: -20.5% (active)

COc1cc(Nc2ncc(F)c(Nc3ccc4c(n3)N(COP(=O)(O)O)C(=O)C(C)(C)O4)n2)cc(OC)c1OC
growth [1]: 21.4% | growth [2]: -0.77% (active) | growth [3]: -95.5% (active) | growth [4]: 31.4% | growth [5]: 29.5% | growth [6]: 33.5% | growth [7]: 18.8% | growth [8]: -69% (active) | growth [9]: 45.6% | growth [11]: 32.7% | growth [12]: 22.8% | growth [13]: -23.9% (active) | growth [14]: -43.8% (active) | growth [15]: 6.43% (active) | growth [19]: -54.1% (active) | growth [16]: -70.9% (active) | growth [17]: 29.9% | growth [18]: 29.6%

C=CC(=O)N1CCC[C@H](n2c(=O)n(-c3ccc(Oc4ccccc4)cc3)c3c(N)ncnc32)C1
growth [1]: 98.3% | growth [2]: 68.9% | growth [3]: 113% | growth [4]: 79.1% | growth [5]: 89.2% | growth [6]: 87.9% | growth [7]: 81.2% | growth [8]: 72.4% | growth [9]: 113% | growth [11]: 57.4% | growth [12]: 71% | growth [13]: 50.5% | growth [14]: 27.6% | growth [15]: 41.2% | growth [19]: 69.1% | growth [17]: 82.3% | growth [18]: 68.5%

CC(=O)OC(C(=O)c1ccccc1)c1ccccc1 (centres undefined)
growth [1]: 105% | growth [2]: 80.4% | growth [3]: 84.6% | growth [4]: 103% | growth [5]: 106% | growth [6]: 89% | growth [7]: 100% | growth [8]: 107% | growth [9]: 107% | growth [11]: 109% | growth [12]: 94.6% | growth [13]: 75.6% | growth [14]: 94.6% | growth [15]: 101% | growth [19]: 91.7% | growth [16]: 95.9% | growth [17]: 104% | growth [18]: 102%

COc1cc2nccc(Oc3ccc(NC(=O)C4(C(=O)Nc5ccc(F)cc5)CC4)cc3)c2cc1OC
growth [1]: 5.75% (active) | growth [2]: -19.1% (active) | growth [3]: -18.9% (active) | growth [4]: 29.9% | growth [5]: 25.1% | growth [6]: 20.8% | growth [7]: -12.2% (active) | growth [8]: -71.2% (active) | growth [9]: 1.37% (active) | growth [11]: 23.4% | growth [12]: 9.57% (active) | growth [13]: -19.2% (active) | growth [14]: 15.1% | growth [15]: 4.85% (active) | growth [19]: -14.9% (active) | growth [16]: -44.2% (active) | growth [17]: 19.1% | growth [18]: 11.6%

CNC(=O)c1nn(C)c2c1C(C)(C)Cc1cnc(Nc3ccc(N4CCN(C)CC4)cc3)nc1-2
growth [1]: 3.12% (active) | growth [2]: -16.2% (active) | growth [3]: -20.6% (active) | growth [4]: 12.3% | growth [5]: 8.54% (active) | growth [6]: 7.92% (active) | growth [7]: -9.49% (active) | growth [8]: 5.27% (active) | growth [9]: 16.2% | growth [11]: 5.74% (active) | growth [12]: 11.3% | growth [13]: -8.73% (active) | growth [14]: -12.5% (active) | growth [15]: 9.62% (active) | growth [19]: 7.68% (active) | growth [16]: -61.6% (active) | growth [17]: 10.4% | growth [18]: 2.29% (active)

S=C(NCc1ccc2c(c1)OCO2)N1CCN(c2ncnc3c2oc2ccccc23)CC1
growth [1]: 37.1% | growth [2]: 28.9% | growth [3]: 37.6% | growth [4]: 49.1% | growth [5]: 41.3% | growth [6]: 27.3% | growth [7]: 31% | growth [8]: 44.6% | growth [9]: 52.9% | growth [11]: 38.8% | growth [12]: 50.8% | growth [13]: 11.9% | growth [14]: -3% (active) | growth [15]: 19.6% | growth [19]: 28% | growth [16]: 19.8% | growth [17]: 22.5% | growth [18]: 5.79% (active)

Cc1ccc(-n2nc(C(C)(C)C)cc2NC(=O)NCc2cc(F)ccc2Oc2ccc3c(cnn3CCO)c2)cc1
growth [1]: 17.5% | growth [2]: 5.67% (active) | growth [3]: 32.7% | growth [4]: 48.1% | growth [5]: 31.3% | growth [6]: 33.5% | growth [7]: 7.75% (active) | growth [8]: 5.06% (active) | growth [9]: 0.876% (active) | growth [11]: 39.7% | growth [12]: 19.5% | growth [13]: -6.07% (active) | growth [14]: 4.78% (active) | growth [15]: 11.7% | growth [19]: 20.2% | growth [16]: -10.8% (active) | growth [17]: 20% | growth [18]: 3.32% (active)

O=C(O)c1ccc(Nc2ncc3c(n2)-c2ccc(Cl)cc2C(c2c(F)cccc2F)=NC3)cc1
growth [1]: 50.5% | growth [2]: 30.2% | growth [3]: 48.8% | growth [4]: 54.6% | growth [5]: 42.5% | growth [6]: 51.3% | growth [7]: 51.6% | growth [8]: 33% | growth [9]: 75.1% | growth [11]: 80.1% | growth [12]: 62.8% | growth [13]: 41.8% | growth [14]: 40.1% | growth [15]: 49% | growth [19]: 47.6% | growth [16]: 25.3% | growth [17]: 36.6% | growth [18]: 44.6%

OCCNC(=S)Nc1ccc(-c2nc(N3C[C@H]4CC[C@@H](C3)O4)c3cccn3n2)cc1
growth [1]: 13% | growth [2]: 20.1% | growth [3]: -30.4% (active) | growth [4]: 0.975% (active) | growth [5]: 7.99% (active) | growth [6]: 9.91% (active) | growth [7]: -36.5% (active) | growth [8]: 1.79% (active) | growth [9]: -5.35% (active) | growth [10]: -21.5% (active) | growth [11]: 1.72% (active) | growth [12]: 2.32% (active) | growth [13]: -13.8% (active) | growth [14]: -28.2% (active) | growth [15]: 6.16% (active) | growth [19]: 6.32% (active) | growth [17]: 18.9% | growth [18]: 16.7%

O=C1NC(=O)C(c2cnc3ccccn23)=C1c1cn2c3c(cc(F)cc13)CN(C(=O)N1CCCCC1)CC2
growth [1]: 56.7% | growth [2]: 22.9% | growth [3]: 37.4% | growth [4]: 71.1% | growth [5]: 36.3% | growth [6]: 41.8% | growth [7]: 40.1% | growth [8]: 27.5% | growth [9]: 76.8% | growth [11]: 68.6% | growth [12]: 63.2% | growth [13]: 28.8% | growth [14]: 56.1% | growth [15]: 39.7% | growth [19]: 43.5% | growth [16]: -10.5% (active) | growth [17]: 27.9% | growth [18]: 12.1%

CC(=O)O[C@]1(C)C[C@H](O)[C@]2(O)C=CO[C@H](O[C@@H]3O[C@H](CO)[C@@H](O)[C@H](O)[C@H]3O)[C@@H]21
growth [1]: 99.1% | growth [2]: 103% | growth [3]: 83.3% | growth [4]: 99.6% | growth [5]: 99.8% | growth [6]: 103% | growth [7]: 100% | growth [8]: 105% | growth [9]: 112% | growth [11]: 92.7% | growth [12]: 101% | growth [13]: 90.6% | growth [14]: 95.9% | growth [15]: 108% | growth [19]: 102% | growth [16]: 110% | growth [17]: 109% | growth [18]: 97.5%

Cn1c(Nc2ccc(C(F)(F)F)cc2)nc2cc(Oc3ccnc(-c4ncc(C(F)(F)F)[nH]4)c3)ccc21
growth [1]: 21.4% | growth [2]: 6.83% (active) | growth [3]: 61.2% | growth [4]: 56.6% | growth [5]: 46.3% | growth [6]: 65.8% | growth [7]: 8.71% (active) | growth [8]: 34.1% | growth [9]: 8.35% (active) | growth [11]: 57.9% | growth [12]: 59.8% | growth [13]: 28.8% | growth [14]: 95% | growth [15]: 42.2% | growth [19]: 34.7% | growth [16]: 23.7% | growth [17]: 36.6% | growth [18]: 25.7%

Oc1ccc(/C=N/Nc2nnc(N/N=C/c3ccc(O)cc3O)c3ccccc23)c(O)c1
growth [1]: 7.14% (active) | growth [2]: -35.3% (active) | growth [3]: -46.9% (active) | growth [4]: -1.04% (active) | growth [5]: -25% (active) | growth [6]: -50.8% (active) | growth [7]: -94.8% (active) | growth [8]: -51.4% (active) | growth [9]: -43.3% (active) | growth [10]: -58% (active) | growth [11]: -18.4% (active) | growth [12]: -28% (active) | growth [13]: 0% (active) | growth [14]: 10.5% | growth [15]: -3.24% (active) | growth [16]: -61.1% (active) | growth [17]: -51.4% (active) | growth [18]: -26.9% (active)
